SMILES strings stand for the structures. About 8,600 (12%) of roughly 69,000 compounds showed an effect of 50% or more. This excerpt belongs to a sample that is enriched for strong results.

The subject of the assay is Plasmodium berghei. Put plainly: Screen against P. berghei liver stage (PbLuc), transformed with Luciferase, at 10uM. In kind it is functional, HepG2. Conditions: tested at 10 uM.
`c1ccc(Cc2noc(-c3ccc(NCC4CCCCO4)nc3)n2)cc1` (configuration not stated): the INHIBITION was 26%.
The figure for `CCC[C@H]1CN(S(C)(=O)=O)C[C@@H]1NC(=O)CCOCC` is 27.6%; for `CCCS(=O)(=O)N1C[C@@H]2C[C@H](C(=O)N3CCCC3)[C@H](C1)O2` it is 35.8%.
On to `COc1cc(S(=O)(=O)N2CCc3ccc(Cl)cc32)cc(C(=O)O)c1OC`, for which the INHIBITION came to -11.4%.
Next, `NC(=O)NCC(=O)N1C[C@@H]2CC[C@H]1CN(C1Cc3ccccc3C1)C2`: 21%; `COc1ccc2c(c1)sc(=NC(=O)CSCC(=O)Nc1nccs1)n2C`: 51%; `O=C(c1ccc(Cl)o1)N1CCCN(Cc2cscn2)CC1`: 50.4%.
The figure for `COc1ncccc1CN1CCC2(CC1)CN(c1ccccn1)CCO2` is 41.8%.
Consider `Cc1ccc(-c2c[nH]c([C@@H]3COCCN3Cc3ncc[nH]3)n2)cc1`, for which the INHIBITION turned out to be 46.6%.
Next, `O=C1CC(c2ccccc2)C2(CCN(C(=O)c3ccncc3F)CC2)N1` (configuration not stated): 32.2%; `CN1CCN(C2CCN(Cc3noc(-c4ccccc4)n3)CC2)C1=O`: 8.11%.
Next, `Cc1ccc(F)cc1-n1c(CCCN2CCOCC2)n[nH]c1=O`: 39.4%; `Cc1ccoc1C(=O)N1C[C@H]2CCC[C@@]2(COCc2ccncc2)C1`: 41.8%.
The figure for `Cc1ocnc1C(=O)Nc1ccc(-c2nnc(N(C)C)o2)cc1` is -128%; for `CN(C)c1ccc(NC(=O)NCc2cccnc2N(C)C)cn1` it is 17.5%; for `COCc1ccccc1CNC(=O)CN1CCC2(CCOC2)C1` (configuration not stated) it is 68.4%.
Regarding `CC(C)NC(=O)c1cc2c(nc1N(C)C)CCN(S(=O)(=O)C1CC1)CC2`, the INHIBITION stood at -37.9%.
`CCS(=O)(=O)N1CCCC(c2ccnc(N(C)C)c2)C1` (configuration not stated): the INHIBITION is 0.301%.
The figure for `CCN1CC[C@]2(CN(C(=O)C3CCOCC3)C[C@H]2c2ccccc2)C1=O` is 20.1%; for `Cc1ccc(Sc2ccc(CN3CCC4(CC3)NCCNC4=O)o2)cc1` it is 66.1%.
Take `CC(=O)N1N=C(c2ccco2)OC1C(=O)N(CC(C)C)CC(C)C` (configuration not stated): the INHIBITION stood at -33%.
For `O=C(CC1CC1)N1CCO[C@H]2[C@H](OCCCn3cccn3)CC[C@@H]21`, the INHIBITION amounted to 55%.
The figure for `CCn1nc(C)c(CN(CCCN(C)C)Cc2ccccn2)c1C` is -37.4%; for `CN1CCCCC(C2CCN(S(=O)(=O)c3cn(C)cn3)CC2)C1=O` (configuration not stated) it is -23.4%.
The figure for `CN(C)S(=O)(=O)NCc1cccnc1Oc1ccccc1F` is 5.46%.
Next, `CNC(=O)CCc1cc(C)nc(C2CCN(c3ccccc3)CC2)c1`: 20.24%; `Cc1noc(C[C@@H]2COC[C@H]3CN(S(C)(=O)=O)C[C@@H]23)n1`: 26.5%.
On to `CC[C@@H]1N(Cc2ccc(OC)cc2)CCC[C@]12CCC(=O)N2CCOC`, for which the INHIBITION is listed as -5.31%.
Regarding `O=C(CCCN1CCCCC1)N1CCN(C(=O)c2nc[nH]n2)CC1`, the INHIBITION was -15.5%.
Next, `Cn1ncc(NCc2cccc(COC(C)(C)C)c2)c(Cl)c1=O`: 80.6%; `Cc1ccc(CNC(=O)c2ccc(F)cc2)o1`: 0.868%.
The figure for `N#Cc1cccnc1N1CCCC(CO)(CCOc2ccccc2)C1` (configuration not stated) is 23.8%; for `CCN1CC(COC(C)(C)C)Oc2ccncc2S1(=O)=O` (configuration not stated) it is 13.1%.
The figure for `CC(C)CCC(C)NC(=O)CN1C=Nc2ccccc2S1(=O)=O` (configuration not stated) is 12.7%; for `CNc1nc(CNC(=O)Nc2cc(Cl)ccc2F)cs1` it is -41.85%.
`O=C(Cn1nnc(-c2ccc(F)cc2)n1)N1CCOCC(O)C1` (configuration not stated): the INHIBITION was 38.6%.
Next, `CN(C)C(=O)c1cc2c(nc1NCC1CC1)CCN(CC1CC1)CC2`: 38.2%; `CCCn1nc2c(cc1=O)CN(Cc1cc(C)on1)CC2`: 40.1%.
Next, `CCc1ccc(C(=O)O)cc1S(=O)(=O)N(C)c1cccc(C#N)c1`: 24.4%; `CC(C)Cc1cc(NC(=O)c2ccncc2)n(C)n1`: 48.4%; `NC(=O)CN1CCN(CC2CC2)c2ccccc21`: 58.7%.
The figure for `CN(C)C(=O)NCc1cc2n(n1)CCN(CC1[C@H]3CNC[C@@H]13)C2` (some centres not stated) is 43.5%.
On to `CCOCC(=O)N1C[C@@H](O)[C@H](N2CCN(c3ccccc3)CC2)C1`, for which the INHIBITION was found to be -3.25%.
The figure for `CC(C)(NC(=O)c1ccc(-c2ccc(F)cc2)s1)C(N)=O` is 4.12%; for `CCN1CCOC(CNCc2ccccc2OCc2cccnc2)C1` (configuration not stated) it is -46.55%.
The figure for `CS(=O)(=O)N1CC[C@H]2OCC[C@@]2(C(=O)NCCc2ccccn2)C1` is 38.5%.
The figure for `COc1cc2c(cc1CNC(Cc1cccs1)c1nccs1)OCCO2` (configuration not stated) is 36.9%; for `CCc1c(C)nc(-n2nc(C3CC3)cc2NC(C)=O)[nH]c1=O` it is 93.7%; for `CC1CN(CCOc2cccc(C#N)c2)CCN1Cc1nccn1C` (configuration not stated) it is -3.2%.
For the molecule `NC(=O)c1csc(C(=O)N2CCCC(n3cccn3)C2)c1` (configuration not stated), the INHIBITION is recorded as 23.4%.
The figure for `CSCc1noc(CNC(=O)C2CCN(C(=O)C3CCC3)CC2)n1` is 16.7%; for `CC1CN(CC(=O)NC2CCOCC2)CCN1Cc1nccn1C` (configuration not stated) it is 29.305%; for `COc1cc(C)c(C2CC(=O)Nc3cc(NS(C)(=O)=O)ccc32)cc1C` (configuration not stated) it is -5.22%.
Consider `CC1CCCCN1c1nc2c(c(=O)[nH]1)CCN(Cc1ccccc1F)C2` (configuration not stated), for which the INHIBITION stood at 72.3%.
Next, `CC1CCN(CCCNC(=O)NC(C)c2nncn2C)CC1` (configuration not stated): 52.3%; `CCc1n[nH]c(C2CN(C(=O)c3ccc4c(c3)COC4)CCO2)n1` (configuration not stated): -59.4%; `CC(C)c1ocnc1C(=O)N1CC(=O)Nc2cccnc21`: 37.1%.
Next, `Nc1nc(Nc2ccccc2)cc(N2CCNCC2)n1`: 12.5%; `Cn1c(C2CC2)nc2c1CCN(CC(=O)Nc1nccs1)C2`: 11.9%.
Next, `c1cc(CNCc2cccc3c2OCCCO3)cc(Cn2cncn2)c1`: 53.1%; `COCCOc1ncccc1NCc1nc2ccccc2n1C`: -16%; `Cc1ccc(CN2CC[C@H]3C[C@H](c4nc(C5CC5)cs4)O[C@@H]3C2)o1`: 21.3%.
`Cc1ccc(CN2C[C@@H]3COC[C@H](C(=O)N4CCCCO4)[C@@H]3C2)o1`: the INHIBITION is 14.8%.
The figure for `O=C(c1ccccn1)N1CCCN(Cc2nnc(C3CC3)o2)CC1` is -57.4%.
The figure for `O=C(NCc1cc(N2CCOCC2)ncn1)c1cccc(CO)n1` is 71.1%.
For the molecule `Cc1cc(C)n2c(CCCNS(=O)(=O)c3ccccc3)nnc2n1`, the INHIBITION is reported as 34.6%.
Next, `COCc1nc(-c2ccnc(N3CCNCC3)n2)no1`: 38.3%; `Oc1cc(CNCCCN2CCCC2)nc2ccc(F)cc12`: 62.8%.
For `NC1CCC(CN2CCCn3nc(CNC(=O)C4CCC4)cc3C2)CC1` (configuration not stated), the INHIBITION is given as 18.4%.
The figure for `CCCN(CCOC)C(=O)c1cc(Cn2c(C)nc3ccccc32)[nH]n1` is 65.7%.
The figure for `O=C(Nc1cnccn1)[C@H]1CC[C@@H]2[C@@H](CCN2Cc2ccoc2)O1` is 8.52%.
Take `CN(C)CCNC(=O)c1cc(-c2cnc(N3CCOCC3)nc2)cn1C`: the INHIBITION worked out at 19.4%.
Next, `c1cc(CN2CC[C@@H]3CN(c4cnccn4)C[C@@H]3C2)ccn1`: 27.6%; `CN(C)S(=O)(=O)N1CCC(c2cccc(Cc3ccccc3Cl)n2)CC1`: 96%.
Next, `Cc1csc(CNC(=O)NC2CCCc3c2cnn3CCO)n1` (configuration not stated): 14%.
Next, `Cn1cc(CN2C[C@@H]3COC[C@]3(COc3ccc(C#N)cn3)C2)cn1`: -43.2%; `COc1cccc(C)c1C(=O)N1CCc2ncnc(NCCO)c2CC1`: 27.6%; `Cc1nn(C)cc1-c1cc(C(F)F)n2nc(CCC(=O)O)nc2n1`: 21.9%.
For the molecule `C1CCC(CO[C@@H]2CC[C@H]3[C@H]2OCCN3CC2CCOCC2)C1`, the INHIBITION is recorded as 65.6%.
`CCCc1ccc(CN2CCC3(CCC(=O)N(C)CC3)CC2)o1`: the INHIBITION worked out at 21.2%.
The figure for `CCNC(=O)[C@@H]1C[C@H](NC(=O)c2cc(CC)n[nH]2)CN1Cc1ccsc1` is -20.5%; for `O=C(CC1CC1)NCc1cn2c(n1)CN(Cc1cccnc1)CC2` it is 33.4%.
Next, `O=S(=O)(c1ccccc1)N1CCOCC(Cc2cccnc2)C1` (configuration not stated): 9.05%; `CCc1nnc(CN2CCC3(CC2)Nc2ccccc2NC3=O)o1`: 18.2%.
For `O=C(N1CCOCC1)[C@@]12CCO[C@@H]1CCN(C1CCOCC1)C2`, the INHIBITION stood at 38.5%.
Next, `CS(=O)(=O)N1CC[C@@H]2[C@@H](CCC(=O)N2CCC2=CCCCC2)C1`: 19.4%.
The figure for `Cc1cc(S(C)(=O)=O)c(C)c(S(=O)(=O)N2CCCC(C)C2)c1` (configuration not stated) is 63%; for `O=C(COC[C@]12COC[C@H]1CN(C1CCC1)C2)N1CCCC1` it is 60.2%.
In the case of `FC(F)(F)c1ccc2nc([C@H]3CCN(C4CCOCC4)C3)[nH]c2c1`, the INHIBITION is 53%.
The figure for `Cc1csc(NC(=O)CN(C)CCOc2cccc(F)c2)n1` is 1.05%.
Next, `Cc1nnc([C@@]23CCO[C@@H]2CCN(S(C)(=O)=O)C3)o1`: 23.3%; `Fc1cnc(N2CCn3cc(CNc4ccccn4)nc3C2)nc1`: 47.2%.
In the case of `CCc1noc(C(C)N2CCC(C)CC2)n1` (configuration not stated), the INHIBITION stood at 2.97%.
The figure for `CCc1nnc2n1CCN(C(=O)c1ccccc1OCC1CC1)C2` is 7.21%.
Turning to `Cc1ccc2[nH]c(C(=O)N3CCC4(CC3)C(=O)NCCN4C)nc2c1`, the INHIBITION was 10.4%.
The figure for `COc1ncc(CN2CCOC(Cc3cccc4ccccc34)C2)cn1` (configuration not stated) is -31.8%; for `Cc1ccccc1OCCCNC(=O)C1(C)CC(=O)N2C=CC=CC2=N1` (configuration not stated) it is 9.63%.
Next, `NC(=O)C1CCN(C(=O)NCc2cccnc2OC2CCCC2)C1` (configuration not stated): 11.2%; `COCC(=O)N1CCC2(CCc3ccc(F)cc32)CC1`: -30%; `O=C(CCc1ccccc1F)N1CCC(Nc2cccnn2)CC1`: 1.78%.
Next, `COc1ccc(C2SCC(=O)Nc3ccsc32)cc1` (configuration not stated): 67.9%.
On to `Cc1cc(N2CCC(N(C)C(=O)Nc3ccccc3)CC2)nc(C)n1`, for which the INHIBITION is 4.71%.
Next, `CC(C)n1nc(CN2CCOCC2)c2c1CN(C(=O)c1ccno1)C2`: 62.3%; `CNC(=O)c1ccc(OC)c(NCc2ncc(-c3cccs3)o2)c1`: 61.1%; `c1cnc(OCc2nnc3n2CCN(CC2CCOCC2)C3)nc1`: 6.66%.
Next, `CCOC(=O)[C@H]1CNC[C@@H]1C(=O)OCC`: 0.868%; `c1ccc(Cc2noc(CN3CCOC(Cn4cccn4)C3)n2)cc1` (configuration not stated): 24%.
